# Key:
# [1] = molecular target: Serine/threonine-protein kinase pim-2 (Homo sapiens) (UniProt Q9P1W9); settings: at 1 µM;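 also: each value is a mean of the inhibition measurements against the kinase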
# [2] = molecular target: Serine/threonine-protein kinase pim-3 (Homo sapiens) (UniProt Q86V86); settings: at 0.1 µM
# [3] = molecular target: Serine/threonine-protein kinase pim-3 (Homo sapiens) (UniProt Q86V86); settings: at 1 µM
# [4] = molecular target: T1, MAP kinase-activated protein kinase 5 (Homo sapiens) (UniProt Q8IW41); settings: at 0.1 µM
# T1 sequence (whole entry): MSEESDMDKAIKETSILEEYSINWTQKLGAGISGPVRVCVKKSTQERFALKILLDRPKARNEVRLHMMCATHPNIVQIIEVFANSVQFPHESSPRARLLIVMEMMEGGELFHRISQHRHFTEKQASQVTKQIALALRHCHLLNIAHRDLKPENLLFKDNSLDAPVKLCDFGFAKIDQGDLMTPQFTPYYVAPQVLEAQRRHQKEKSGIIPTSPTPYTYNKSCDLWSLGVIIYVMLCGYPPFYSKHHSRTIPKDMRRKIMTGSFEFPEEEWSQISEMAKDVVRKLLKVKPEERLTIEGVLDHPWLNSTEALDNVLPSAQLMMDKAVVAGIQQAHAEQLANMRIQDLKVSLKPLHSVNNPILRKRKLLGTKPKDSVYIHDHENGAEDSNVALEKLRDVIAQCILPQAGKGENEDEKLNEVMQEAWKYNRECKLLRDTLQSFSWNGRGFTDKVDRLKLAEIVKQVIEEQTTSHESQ
# [5] = molecular target: T1, MAP kinase-activated protein kinase 5 (Homo sapiens); settings: at 1 µM
# [6] = molecular target: Serine/threonine-protein kinase SIK1 (Homo sapiens) (UniProt P57059); settings: at 0.1 µM
# Serine/threonine-protein kinase SIK1 (Homo sapiens), sequence (P57059 whole entry): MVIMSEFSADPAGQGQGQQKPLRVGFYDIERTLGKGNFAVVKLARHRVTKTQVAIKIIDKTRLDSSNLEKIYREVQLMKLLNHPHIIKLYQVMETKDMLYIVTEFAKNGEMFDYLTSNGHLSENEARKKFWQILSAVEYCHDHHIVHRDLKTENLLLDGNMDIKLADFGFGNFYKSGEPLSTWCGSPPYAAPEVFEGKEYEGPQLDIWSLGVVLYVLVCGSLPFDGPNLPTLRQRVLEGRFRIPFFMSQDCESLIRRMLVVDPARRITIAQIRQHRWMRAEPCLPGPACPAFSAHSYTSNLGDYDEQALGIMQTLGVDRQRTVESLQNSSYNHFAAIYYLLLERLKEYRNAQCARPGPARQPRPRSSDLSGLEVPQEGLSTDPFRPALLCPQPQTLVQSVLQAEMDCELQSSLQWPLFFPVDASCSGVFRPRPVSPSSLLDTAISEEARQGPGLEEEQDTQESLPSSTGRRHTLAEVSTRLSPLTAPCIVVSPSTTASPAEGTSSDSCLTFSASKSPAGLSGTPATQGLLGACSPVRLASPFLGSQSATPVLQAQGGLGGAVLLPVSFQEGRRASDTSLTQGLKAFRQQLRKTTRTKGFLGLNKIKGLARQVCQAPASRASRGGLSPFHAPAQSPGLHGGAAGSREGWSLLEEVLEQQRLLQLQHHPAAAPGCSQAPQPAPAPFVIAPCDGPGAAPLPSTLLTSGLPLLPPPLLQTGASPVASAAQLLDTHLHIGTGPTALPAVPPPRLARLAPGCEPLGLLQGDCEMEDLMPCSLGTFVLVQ
# [7] = molecular target: Serine/threonine-protein kinase SIK1 (Homo sapiens) (UniProt P57059); settings: at 1 µM
# [8] = molecular target: Serine/threonine-protein kinase SIK2 (Homo sapiens) (UniProt Q9H0K1); settings: at 0.1 µM
# Serine/threonine-protein kinase SIK2 (Homo sapiens), sequence (Q9H0K1 whole entry, looked up): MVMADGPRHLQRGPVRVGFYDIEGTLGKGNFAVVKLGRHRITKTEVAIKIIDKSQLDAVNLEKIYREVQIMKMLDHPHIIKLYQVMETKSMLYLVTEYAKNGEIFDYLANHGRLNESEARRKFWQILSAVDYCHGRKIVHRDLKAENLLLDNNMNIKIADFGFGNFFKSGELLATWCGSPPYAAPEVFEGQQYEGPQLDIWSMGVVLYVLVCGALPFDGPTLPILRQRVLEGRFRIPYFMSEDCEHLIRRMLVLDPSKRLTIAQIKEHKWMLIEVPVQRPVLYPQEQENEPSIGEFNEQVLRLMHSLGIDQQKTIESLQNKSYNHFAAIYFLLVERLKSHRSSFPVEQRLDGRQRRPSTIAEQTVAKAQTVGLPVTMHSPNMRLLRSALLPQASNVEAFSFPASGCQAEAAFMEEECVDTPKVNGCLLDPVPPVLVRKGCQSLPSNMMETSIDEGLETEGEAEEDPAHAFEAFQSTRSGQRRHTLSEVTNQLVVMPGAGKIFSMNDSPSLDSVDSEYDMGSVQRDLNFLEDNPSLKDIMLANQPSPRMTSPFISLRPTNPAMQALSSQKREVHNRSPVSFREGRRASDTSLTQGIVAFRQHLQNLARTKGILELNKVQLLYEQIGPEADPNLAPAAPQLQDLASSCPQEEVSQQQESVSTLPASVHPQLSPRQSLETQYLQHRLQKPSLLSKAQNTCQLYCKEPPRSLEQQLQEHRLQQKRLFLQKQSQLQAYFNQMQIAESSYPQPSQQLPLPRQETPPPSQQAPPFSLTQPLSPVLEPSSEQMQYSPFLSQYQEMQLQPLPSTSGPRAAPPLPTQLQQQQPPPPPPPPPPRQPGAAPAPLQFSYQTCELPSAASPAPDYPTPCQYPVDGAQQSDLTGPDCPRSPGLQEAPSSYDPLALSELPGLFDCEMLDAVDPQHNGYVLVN
# [9] = molecular target: Serine/threonine-protein kinase SIK2 (Homo sapiens) (UniProt Q9H0K1); settings: at 1 µM
# [10] = molecular target: T2, Serine/threonine-protein kinase TBK1 (Homo sapiens) (UniProt Q9UHD2); settings: at 0.1 µM
# T2 sequence (whole entry): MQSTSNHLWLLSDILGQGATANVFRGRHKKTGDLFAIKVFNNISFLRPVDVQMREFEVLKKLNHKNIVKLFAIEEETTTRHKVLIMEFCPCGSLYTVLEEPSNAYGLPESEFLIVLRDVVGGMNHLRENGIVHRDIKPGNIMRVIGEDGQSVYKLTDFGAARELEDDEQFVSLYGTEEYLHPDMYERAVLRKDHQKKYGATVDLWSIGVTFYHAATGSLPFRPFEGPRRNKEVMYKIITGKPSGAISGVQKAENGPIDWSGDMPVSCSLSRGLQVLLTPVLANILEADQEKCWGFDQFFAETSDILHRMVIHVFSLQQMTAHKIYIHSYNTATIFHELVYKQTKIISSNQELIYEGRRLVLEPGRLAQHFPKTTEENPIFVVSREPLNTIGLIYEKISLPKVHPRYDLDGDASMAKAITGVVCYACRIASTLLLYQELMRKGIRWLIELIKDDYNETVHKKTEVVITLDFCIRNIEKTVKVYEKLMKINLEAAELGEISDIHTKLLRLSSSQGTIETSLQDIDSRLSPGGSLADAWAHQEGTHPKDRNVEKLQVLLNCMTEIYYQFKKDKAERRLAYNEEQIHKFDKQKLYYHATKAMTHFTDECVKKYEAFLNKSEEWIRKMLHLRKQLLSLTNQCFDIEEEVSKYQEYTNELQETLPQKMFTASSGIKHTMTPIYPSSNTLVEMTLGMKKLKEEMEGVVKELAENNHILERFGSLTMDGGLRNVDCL
# [11] = molecular target: T2, Serine/threonine-protein kinase TBK1 (Homo sapiens); settings: at 1 µM
# [12] = molecular target: T3, Testis-specific serine/threonine-protein kinase 1 (Homo sapiens) (UniProt Q9BXA7); settings: at 0.1 µM
# T3 sequence (whole entry): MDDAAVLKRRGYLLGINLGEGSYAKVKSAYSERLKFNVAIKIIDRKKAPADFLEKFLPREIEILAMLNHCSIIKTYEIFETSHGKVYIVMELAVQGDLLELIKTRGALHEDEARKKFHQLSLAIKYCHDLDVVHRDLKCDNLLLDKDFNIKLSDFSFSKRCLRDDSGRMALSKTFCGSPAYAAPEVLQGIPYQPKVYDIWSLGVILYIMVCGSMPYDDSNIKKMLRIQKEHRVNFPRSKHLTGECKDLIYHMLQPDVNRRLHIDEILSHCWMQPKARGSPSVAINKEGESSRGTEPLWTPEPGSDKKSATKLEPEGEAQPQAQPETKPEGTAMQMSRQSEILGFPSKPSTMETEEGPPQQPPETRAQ
# [13] = molecular target: T3, Testis-specific serine/threonine-protein kinase 1 (Homo sapiens); settings: at 1 µM
# [14] = molecular target: T4, Testis-specific serine/threonine-protein kinase 2 (Homo sapiens) (UniProt Q96PF2); settings: at 0.1 µM
# T4 sequence (whole entry): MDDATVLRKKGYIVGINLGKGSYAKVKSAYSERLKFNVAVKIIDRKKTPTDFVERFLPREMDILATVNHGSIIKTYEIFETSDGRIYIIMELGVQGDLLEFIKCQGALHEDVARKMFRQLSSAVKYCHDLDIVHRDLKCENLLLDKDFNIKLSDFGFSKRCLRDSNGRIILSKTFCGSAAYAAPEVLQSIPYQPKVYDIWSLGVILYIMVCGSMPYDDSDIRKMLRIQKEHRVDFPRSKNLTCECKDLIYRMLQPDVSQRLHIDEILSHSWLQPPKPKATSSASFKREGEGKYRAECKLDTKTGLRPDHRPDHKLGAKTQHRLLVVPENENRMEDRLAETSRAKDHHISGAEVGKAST
# [15] = molecular target: T4, Testis-specific serine/threonine-protein kinase 2 (Homo sapiens); settings: at 1 µM
# [16] = molecular target: Casein kinase I isoform alpha (Homo sapiens) (UniProt P48729); settings: at 0.1 µM
# Casein kinase I isoform alpha (Homo sapiens), sequence (P48729 2-337 limits assumed): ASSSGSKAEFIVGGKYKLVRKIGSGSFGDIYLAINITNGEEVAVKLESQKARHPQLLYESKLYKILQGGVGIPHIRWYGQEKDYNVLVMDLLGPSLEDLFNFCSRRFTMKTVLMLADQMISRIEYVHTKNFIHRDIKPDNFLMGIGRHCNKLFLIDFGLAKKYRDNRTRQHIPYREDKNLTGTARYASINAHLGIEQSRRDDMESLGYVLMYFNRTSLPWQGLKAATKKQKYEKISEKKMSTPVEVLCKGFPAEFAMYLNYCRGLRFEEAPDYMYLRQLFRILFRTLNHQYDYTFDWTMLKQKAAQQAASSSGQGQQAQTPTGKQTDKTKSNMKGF
# [17] = molecular target: Casein kinase I isoform alpha (Homo sapiens) (UniProt P48729); settings: at 1 µM
# [18] = molecular target: Casein kinase I isoform gamma-1 (Homo sapiens) (UniProt Q9HCP0); settings: at 0.1 µM
# Casein kinase I isoform gamma-1 (Homo sapiens), sequence (Q9HCP0 whole entry, looked up, canonical isoform): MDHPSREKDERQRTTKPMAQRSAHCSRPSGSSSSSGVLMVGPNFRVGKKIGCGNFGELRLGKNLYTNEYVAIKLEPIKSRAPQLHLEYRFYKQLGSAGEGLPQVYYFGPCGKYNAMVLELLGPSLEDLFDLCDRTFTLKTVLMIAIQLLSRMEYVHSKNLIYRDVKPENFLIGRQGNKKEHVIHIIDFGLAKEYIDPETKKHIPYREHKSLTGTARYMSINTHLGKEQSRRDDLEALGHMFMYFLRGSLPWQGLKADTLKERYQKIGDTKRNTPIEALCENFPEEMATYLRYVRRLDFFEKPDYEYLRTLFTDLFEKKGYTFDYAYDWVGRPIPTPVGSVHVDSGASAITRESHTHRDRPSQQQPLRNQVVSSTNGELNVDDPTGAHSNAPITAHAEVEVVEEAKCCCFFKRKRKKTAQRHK
# [19] = molecular target: Casein kinase I isoform gamma-1 (Homo sapiens) (UniProt Q9HCP0); settings: at 1 µM
# [20] = molecular target: Casein kinase I isoform gamma-2 (Homo sapiens) (UniProt P78368); settings: at 0.1 µM;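 also: values are mean inhibition figures reported as part of the GSK PKIS dataset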
# Casein kinase I isoform gamma-2 (Homo sapiens), sequence (P78368 whole entry, looked up, canonical isoform): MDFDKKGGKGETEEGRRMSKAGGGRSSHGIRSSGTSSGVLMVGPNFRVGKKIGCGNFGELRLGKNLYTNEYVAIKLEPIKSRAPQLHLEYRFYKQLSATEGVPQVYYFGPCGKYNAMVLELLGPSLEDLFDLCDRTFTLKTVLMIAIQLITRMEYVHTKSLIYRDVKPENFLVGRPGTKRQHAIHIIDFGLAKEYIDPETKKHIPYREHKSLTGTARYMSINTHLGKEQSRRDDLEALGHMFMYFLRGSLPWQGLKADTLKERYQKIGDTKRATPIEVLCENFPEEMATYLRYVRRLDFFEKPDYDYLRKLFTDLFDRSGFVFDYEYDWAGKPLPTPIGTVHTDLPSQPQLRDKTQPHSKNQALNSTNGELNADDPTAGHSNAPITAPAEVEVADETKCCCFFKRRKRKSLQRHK
# Serine/threonine-protein kinase pim-2 (Homo sapiens), sequence (Q9P1W9 whole entry, looked up): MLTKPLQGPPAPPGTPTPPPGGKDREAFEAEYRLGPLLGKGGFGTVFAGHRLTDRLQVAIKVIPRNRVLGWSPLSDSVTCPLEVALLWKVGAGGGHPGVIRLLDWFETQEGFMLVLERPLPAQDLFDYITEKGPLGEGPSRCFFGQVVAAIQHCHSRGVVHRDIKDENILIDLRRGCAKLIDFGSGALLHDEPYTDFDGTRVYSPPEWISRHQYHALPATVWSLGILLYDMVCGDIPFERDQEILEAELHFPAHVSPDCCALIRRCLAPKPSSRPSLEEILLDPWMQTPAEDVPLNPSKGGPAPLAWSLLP
SMILES,inhibition [1] [%],inhibition [2] [%],inhibition [3] [%],inhibition [4] [%],inhibition [5] [%],inhibition [6] [%],inhibition [7] [%],inhibition [8] [%],inhibition [9] [%],inhibition [10] [%],inhibition [11] [%],inhibition [12] [%],inhibition [13] [%],inhibition [14] [%],inhibition [15] [%],inhibition [16] [%],inhibition [17] [%],inhibition [18] [%],inhibition [19] [%],inhibition [20] [%]
FC(F)(F)c1cccc(Nc2nccc(-c3cnn4nc(-c5ccccc5)ccc34)n2)c1,1.06,-0.15,-0.3,0.76,0.4,-0.41,7,2.43,5.47,-0.2,4.35,1.23,2.01,1.62,0.24,-0.33,1.52,2.48,2.54,2.27
O=C1Nc2ccc(I)cc2C1=Cc1cc(Br)c(O)c(Br)c1,18.2,1.85,17.7,1.19,1.78,8.91,9.38,4.92,9.04,3.66,2.5,4.56,5.45,2.33,2.81,5.08,6.76,3.7,5.38,3.7
COC(=O)Nc1nc2ccc(Sc3ccc(NC(=O)Nc4cc(C(F)(F)F)ccc4F)cc3)cc2[nH]1,-0.09,1.76,2.48,0.03,-0.97,3.94,0.98,4.86,0.47,-0.64,2.38,-0.48,-2.84,-0.2,-1.84,-0.33,1.98,-0.12,0.47,-0.85
CN1CCN(CCCNc2nc3ccc(Oc4ccc(NC(=O)Nc5cc(C(F)(F)F)ccc5F)cc4)cc3[nH]2)CC1,-1.74,1.11,-0.28,-0.1,-1.41,0.75,3.99,-2.3,0.76,1.88,3.78,0.87,-0.16,-0.81,-1.46,1.84,0.56,-1.36,-3.19,-4.72
NC(=O)c1ccc(Oc2nccc(-c3c(-c4ccc(F)cc4)ncn3C3CCNCC3)n2)cc1,-0.49,0.26,1.82,3.51,2.54,4.73,11.3,7.22,3.63,3.9,4.3,4.45,5.29,2.52,2.46,5.63,30.3,5.2,9.98,5.16
O=C(Nc1n[nH]c2nc(-c3ccco3)ccc12)C1CC1,-0.06,0.6,-0.35,-0.19,-1.25,4.89,3.71,0.98,3.32,1.19,2.8,1.99,-0.53,0.63,-1.49,0.06,3.38,0.09,1.22,-0.26

# Reference: ChEMBL document CHEMBL1961873, “Compounds: GSK PKIS; Assays: Nanosyn kinase panel” (2012)
